Measurements as given in PubChem BioAssay.
Activity calls are given as the source filed them.

Assays:
[1] = test system: Plasmodium falciparum Sir2 (PF13_0152, Sir2A); experiment: Plasmodium falciparum Sir2A binding compounds – biochemical, small-molecule microarray, 635 nm fluorescence, primary screen (AID 1098); details: fluorescence 635 nm, higher = more signal;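 note: score merges spot fluorescence intensity with its signal-to-noise ratio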
[2] = probe aDKK1 binding to arrayed compounds – biochemical, biotinylated probe, 635/667 nm fluorescence, primary screen (AID 1099); details: small-molecule microarray, higher = more signal;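 note: score merges 667nm spot fluorescence with signal to noise across triplicate slides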
[3] = probe aCHRDL2 binding to arrayed compounds – biochemical, biotinylated probe, 635/667 nm fluorescence, primary screen (AID 1100); details: small-molecule microarray, higher = more signal
[4] = change in splice reporter luminescence, either direction, cell-based, HEK293, spliceosome inhibition project, primary screen (AID 1101); details: HEK293 splicing luciferase reporter, 24 h, higher = more signal, called active from +8 up or from −8 down;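 note: HEK293 cells carrying a splicing-competent luciferase reporter gene; test concentration not given here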
[5] = target: Fibroblast growth factor 10 (Homo sapiens) (UniProt O15520); experiment: compounds binding fibroblast growth factor 10 – biochemical, small-molecule microarray, 635 nm fluorescence, primary screen (AID 1102); details: FGF10 binding, fluorescence 635 nm, higher = more signal
[6] = test system: glycogen synthase kinase-3 (GSK3A per assay name; protocol says GSK3B); experiment: compounds binding glycogen synthase kinase-3 – biochemical, small-molecule microarray, 635 nm fluorescence, GSK3A, primary screen (AID 1103); details: fluorescence 635 nm, higher = more signal; note: the record names both GSK3A and GSK3B
[7] = target: Epidermal growth factor receptor (Homo sapiens) (UniProt P00533); experiment: compounds binding epidermal growth factor receptor – biochemical, small-molecule microarray, 635 nm fluorescence, primary screen (AID 1104); details: EGFR binding, higher = more signal;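 note: score merges 667 nm emission intensity with spot signal to noise over triplicate slides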
[8] = target: Follistatin-related protein 3 (Homo sapiens) (UniProt O95633); experiment: compounds binding follistatin-related protein 3 – biochemical, small-molecule microarray, 635 nm fluorescence, primary screen (AID 1105); details: FSTL3 binding, higher = more signal;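 note: score merges emission near 667 nm and signal to noise per printed spot across three slides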
[9] = target: Dickkopf-related protein 1 (Homo sapiens) (UniProt O94907); experiment: small molecules binding DKK1 protein – biochemical, small-molecule microarray, 635 nm fluorescence scan, primary screen (AID 1106); details: higher = more signal;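 note: score merges emission near 667 nm with signal to noise over three replicate slides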
[10] = test system: Inhibin beta A chain (activin A); experiment: small molecules binding activin A – biochemical, small-molecule microarray, 635 nm fluorescence scan, primary screen (AID 1107); details: INHBA, higher = more signal;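 note: mouse activin A protein probed at 4.33 µg/mL on printed slides; score merges bound-protein fluorescence near 667 nm with spot signal-to-noise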
[11] = test system: Human papillomavirus type 1a protein E7 (residues 44-93); experiment: small molecules binding HPV E7 44-93 – biochemical, small-molecule microarray, residues 44-93, 635 nm fluorescence, primary screen (AID 1108); details: fluorescence 635 nm, higher = more signal;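 note: E7 fragment applied at 1 µg/mL in TBST for 1 h at 4 C; score combines spot fluorescence with its signal to noise ratio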
[12] = hepatitis C replication reporter changes, two-sided – Huh7 cells, luciferase reporter, HCV replication inhibitor project, primary screen (AID 1109); details: Huh7 HCV replicon luciferase reporter, 48 h; higher = more signal;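 note: huh7 hepatoma cells harbouring a luciferase neomycin HCV replicon reporter; luciferase luminescence as measure of HCV replicon replication; test concentration not given here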
[13] = target: Left-right determination factor 2 (Homo sapiens) (UniProt O00292); experiment: small molecules binding LEFTY2 protein – biochemical, small-molecule microarray, 635 nm fluorescence scan, primary screen (AID 1110); details: higher = more signal
[14] = target: Calmodulin-1 (Homo sapiens) (UniProt P0DP23); experiment: small molecules binding calmodulin-1 with EGTA – biochemical, small-molecule microarray, Cy5-labelled CALM1, profiling panel (AID 1111); details: Cy5-CALM1 binding fluorescence, higher = more signal;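 note: labelled calmodulin applied in Tris saline Tween buffer holding calcium plus EGTA and DTT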
[15] = target: Calmodulin-1 (Homo sapiens) (UniProt P0DP23); experiment: small molecules binding Ca-loaded calmodulin-1 – biochemical, small-molecule microarray, Cy5-labelled CALM1, plus calcium, artefact control for SMM control-protein annotation, profiling panel (AID 1112); details: Cy5-CALM1 binding fluorescence, higher = more signal;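 note: score merges spot fluorescence with signal to noise from triplicate slides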
[16] = probe aWnt5a binding to arrayed compounds – biochemical, biotinylated probe, 635/667 nm fluorescence, primary screen (AID 1113); details: small-molecule microarray, higher = more signal;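 note: score merges 667 nm fluorescence intensity with signal-to-noise per printed feature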
[17] = probe aShh binding to arrayed compounds – biochemical, biotinylated probe, 635/667 nm fluorescence, primary screen (AID 1114); details: small-molecule microarray, higher = more signal;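 note: probe is biotin-labelled aShh protein from a stem cell growth factor screen; measures binding of labelled protein to compounds printed on the slide; score merges feature fluorescence at 667 nm with signal-to-noise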
[18] = probe aNog binding to arrayed compounds – biochemical, biotinylated probe, 635/667 nm fluorescence, primary screen (AID 1115); details: small-molecule microarray, higher = more signal;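 note: probe is biotinylated aNog protein used at 0.15 µg/mL for 1 h at 4 C; z-score combines 667 nm fluorescence of each spot with its signal to noise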
[19] = target: Torsin-1A-interacting protein 1 (Homo sapiens) (UniProt Q5JTV8); experiment: compound microarray binding of lysate hLAP1 – cell lysate, small-molecule microarray, COS7 lysate, 635/667 nm fluorescence, primary screen (AID 1116); details: 635 nm fluorescence, higher = more signal
[20] = target: Alpha-bungarotoxin (Bungarus multicinctus) (UniProt P60615); experiment: compounds binding labelled alpha-BTX control protein – biochemical, small-molecule microarray, Alexa647 label, 635/667 nm fluorescence, artefact control for SMM control protein annotation, profiling panel (AID 1117); details: alpha-BTX-A647 binding fluorescence, higher = more signal
Sequence of Alpha-bungarotoxin (Bungarus multicinctus) (P60615 whole entry, looked up): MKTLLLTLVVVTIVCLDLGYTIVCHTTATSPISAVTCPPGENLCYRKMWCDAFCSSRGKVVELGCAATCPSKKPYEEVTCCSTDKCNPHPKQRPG

Sequence of Torsin-1A-interacting protein 1 (Homo sapiens) (Q5JTV8 whole entry, looked up): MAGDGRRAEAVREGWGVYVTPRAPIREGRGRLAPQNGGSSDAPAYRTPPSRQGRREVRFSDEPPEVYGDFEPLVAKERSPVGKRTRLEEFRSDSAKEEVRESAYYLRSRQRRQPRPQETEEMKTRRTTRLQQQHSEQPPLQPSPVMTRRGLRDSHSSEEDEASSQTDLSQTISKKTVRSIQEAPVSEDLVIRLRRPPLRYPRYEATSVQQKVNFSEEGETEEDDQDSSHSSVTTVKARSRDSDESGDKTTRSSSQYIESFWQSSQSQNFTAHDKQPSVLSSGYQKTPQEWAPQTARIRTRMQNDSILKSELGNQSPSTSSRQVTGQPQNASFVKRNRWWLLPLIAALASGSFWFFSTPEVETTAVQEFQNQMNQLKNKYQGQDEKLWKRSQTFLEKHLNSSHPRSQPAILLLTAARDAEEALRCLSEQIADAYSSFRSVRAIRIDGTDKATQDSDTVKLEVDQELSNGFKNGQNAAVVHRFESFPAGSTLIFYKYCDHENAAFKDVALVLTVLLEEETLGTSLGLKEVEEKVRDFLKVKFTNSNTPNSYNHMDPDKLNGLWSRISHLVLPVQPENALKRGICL
Sequence of Fibroblast growth factor 10 (Homo sapiens) (O15520 whole entry, looked up): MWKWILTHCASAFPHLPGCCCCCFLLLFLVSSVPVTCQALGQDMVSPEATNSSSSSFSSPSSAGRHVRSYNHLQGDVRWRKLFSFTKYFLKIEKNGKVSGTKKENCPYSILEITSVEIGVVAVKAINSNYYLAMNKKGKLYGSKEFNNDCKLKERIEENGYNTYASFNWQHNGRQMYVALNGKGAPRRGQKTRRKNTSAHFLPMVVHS
Sequence of Dickkopf-related protein 1 (Homo sapiens) (O94907 whole entry, looked up): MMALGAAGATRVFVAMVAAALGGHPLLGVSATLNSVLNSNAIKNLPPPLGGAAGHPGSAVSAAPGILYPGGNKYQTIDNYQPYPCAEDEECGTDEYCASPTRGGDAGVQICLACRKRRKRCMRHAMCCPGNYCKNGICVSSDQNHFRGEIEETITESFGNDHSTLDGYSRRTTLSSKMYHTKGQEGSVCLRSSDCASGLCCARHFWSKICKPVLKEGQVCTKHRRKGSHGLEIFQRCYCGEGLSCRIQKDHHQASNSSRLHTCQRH
Sequence of Epidermal growth factor receptor (Homo sapiens) (P00533 whole entry, looked up): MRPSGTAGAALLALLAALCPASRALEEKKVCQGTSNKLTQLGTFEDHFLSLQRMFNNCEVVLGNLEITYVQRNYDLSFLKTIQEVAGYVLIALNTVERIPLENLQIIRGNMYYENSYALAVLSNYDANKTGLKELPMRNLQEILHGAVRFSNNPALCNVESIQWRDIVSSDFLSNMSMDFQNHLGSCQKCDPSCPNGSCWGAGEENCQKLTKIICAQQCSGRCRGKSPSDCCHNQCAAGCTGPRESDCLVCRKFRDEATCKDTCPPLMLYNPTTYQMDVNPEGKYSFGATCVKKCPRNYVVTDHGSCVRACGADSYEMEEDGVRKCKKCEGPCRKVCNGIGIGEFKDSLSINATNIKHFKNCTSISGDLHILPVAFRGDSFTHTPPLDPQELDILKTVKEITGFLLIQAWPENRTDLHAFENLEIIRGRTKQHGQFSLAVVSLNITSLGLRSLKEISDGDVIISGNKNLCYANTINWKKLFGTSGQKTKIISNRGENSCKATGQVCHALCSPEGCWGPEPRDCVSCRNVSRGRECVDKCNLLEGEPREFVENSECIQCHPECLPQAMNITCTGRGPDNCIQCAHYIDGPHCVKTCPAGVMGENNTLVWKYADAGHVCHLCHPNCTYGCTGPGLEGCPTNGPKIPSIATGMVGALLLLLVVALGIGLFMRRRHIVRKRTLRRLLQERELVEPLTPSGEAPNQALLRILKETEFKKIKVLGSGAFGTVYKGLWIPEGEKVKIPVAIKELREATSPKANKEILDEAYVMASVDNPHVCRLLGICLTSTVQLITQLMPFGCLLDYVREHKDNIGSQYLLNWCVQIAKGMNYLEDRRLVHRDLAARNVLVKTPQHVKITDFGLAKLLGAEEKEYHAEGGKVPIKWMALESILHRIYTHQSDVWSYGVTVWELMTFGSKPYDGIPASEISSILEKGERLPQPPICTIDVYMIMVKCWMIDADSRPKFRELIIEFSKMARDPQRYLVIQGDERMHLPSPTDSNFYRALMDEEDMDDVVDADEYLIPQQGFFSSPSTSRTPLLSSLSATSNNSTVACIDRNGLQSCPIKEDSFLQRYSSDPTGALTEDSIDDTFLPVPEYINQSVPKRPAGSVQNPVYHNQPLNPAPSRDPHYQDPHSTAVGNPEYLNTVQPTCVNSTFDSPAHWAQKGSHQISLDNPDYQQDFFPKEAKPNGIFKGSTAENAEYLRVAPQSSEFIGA
Sequence of Left-right determination factor 2 (Homo sapiens) (O00292 whole entry, looked up): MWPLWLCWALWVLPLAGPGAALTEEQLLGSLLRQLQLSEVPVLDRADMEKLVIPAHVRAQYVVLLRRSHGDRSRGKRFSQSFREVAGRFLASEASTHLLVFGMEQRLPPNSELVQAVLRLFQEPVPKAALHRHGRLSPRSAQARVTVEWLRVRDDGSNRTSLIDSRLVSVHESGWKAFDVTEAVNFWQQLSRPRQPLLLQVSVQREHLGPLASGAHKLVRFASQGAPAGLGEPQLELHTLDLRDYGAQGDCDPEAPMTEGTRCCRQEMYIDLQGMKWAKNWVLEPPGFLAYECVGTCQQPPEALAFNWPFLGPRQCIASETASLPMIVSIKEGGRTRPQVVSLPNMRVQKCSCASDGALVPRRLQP
Sequence of Follistatin-related protein 3 (Homo sapiens) (O95633 whole entry, looked up): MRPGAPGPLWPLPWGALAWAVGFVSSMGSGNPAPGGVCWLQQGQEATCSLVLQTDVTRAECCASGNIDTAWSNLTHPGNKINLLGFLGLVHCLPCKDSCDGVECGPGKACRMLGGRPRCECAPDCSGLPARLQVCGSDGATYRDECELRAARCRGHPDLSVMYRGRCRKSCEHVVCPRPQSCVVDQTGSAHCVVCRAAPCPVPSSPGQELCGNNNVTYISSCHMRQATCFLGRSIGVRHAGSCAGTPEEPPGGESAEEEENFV

Compound	composite z-score [1]	composite z-score [2]	composite z-score [3]	z-score [4]	composite z-score [5]	composite z-score [6]	composite z-score [7]	composite z-score [8]	composite z-score [9]	composite z-score [10]	composite z-score [11]	z-score [12]	composite z-score [13]	composite z-score [14]	composite z-score [15]	composite z-score [16]	composite z-score [17]	composite z-score [18]	composite z-score [19]	composite z-score [20]
O[C@@H](Cc1ccccc1)[C@H]1C2C=CCCC(c3ccccc3)=C2CN1Cc1cccc(Cl)c1 (stereo not given in full)	0.0167	-0.0232	0.7	-0.205 (inactive)	0.653	0.913	0.21	0.847	0.473	0.264	0.921	-2.27	0.286	-0.118	-0.264	-0.157	-0.0243	0.14	0.464	0.475
COCCOC(=O)N1C(=O)[C@@]2(c3cc(C#CCNC(N)=O)ccc31)[C@H](c1ccccc1OCCO)N1[C@H](c3ccccc3)[C@H](c3ccccc3)OC(=O)[C@H]1[C@@H]2C(=O)N1CCN(c2ncccn2)CC1	1.61	0.376	0.702	-0.099 (inactive)	1.15	0.375	0.315	0.623	0.0239	1.35	0.648	-0.672	0.377	0.821	0.749	0.0326	-0.108	-0.105	1.01	2.14
CCCNC(=O)OC[C@H]1O[C@H](CCON=C[C@@H](OC)[C@H](C)C=CCC(=O)OC)C=C[C@@H]1Oc1ccc(OC)cc1	0.638	-0.305	-0.528	-0.213 (inactive)	0.463	-0.0589	0.15	0.109	0.482	0.717	0.0209	-1.72	0.453	-1.81	-0.848	-0.119	-0.01	-0.318	0.322	0.908
C/C=C\[C@@H](NCc1ccccc1Br)[C@@H](O)Cc1ccccc1	0.556	0.41	1.19	-0.307 (inactive)	-1.69	-0.683	-1.37	-1.69	-1.58	0.0067	-0.594	-3.08	-0.472	-0.64	0.0924	-0.12	-0.291	-0.18	-0.541	-0.791
CC(C)=CCCC(C)=CCON=C1[C@H]2CCn3c(=O)n(C)c(=O)n3[C@H]2[C@H](O)[C@@H]2O[C@H]12	0.819	-0.317	-0.378	0.709 (inactive)	0.868	1.26	0.779	1.05	0.921	0.832	1.32	-0.621	0.692	-0.257	-0.845	0.188	0.131	-0.0146	1.2	-0.0134
COc1ccc(O[C@H]2C=C[C@@H](c3ccccc3)O[C@@H]2COC(=O)CCC(C)=NO[C@@H](C)c2cc(-c3c(C)cc(C)cc3C)no2)cc1	-0.0775	-0.344	0.268	-0.398 (inactive)	-1.05	-2.04	-0.747	-1.39	-0.872	0.934	-1.13	-1.15	-0.965	-0.977	-0.55	-0.194	0.255	-0.0207	-1.16	-0.707
Cc1cc2c(nc1C)CCCN2CC(C)ON=C1[C@H]2CCn3c(=O)n(-c4ccccc4)c(=O)n3[C@H]2[C@H](O)[C@@H]2O[C@H]12 (stereo not given in full)	0.508	-0.013	-0.499	-0.736 (inactive)	0.618	1.1	0.822	0.828	0.686	0.693	0.862	-3.29	0.377	-0.135	-0.458	-0.0077	0.767	0.066	0.184	0.515
CCc1cccc(NC(=O)O[C@H]2[C@H](OC(=O)Nc3ccc4c(c3)OCO4)[C@@H](OC(=O)Nc3ccc4c(c3)OCO4)[C@@H](OC)O[C@@H]2CO)c1	0.402	-0.144	-0.0627	-0.637 (inactive)	1.38	1.35	0.446	1.32	0.583	0.863	1.4	-0.717	0.645	0.779	-1.12	0.0136	0.214	-0.229	0.577	0.545
COCCCNC(=O)[C@]1(Cc2ccccc2)N=C(c2ccc(OCCCO)cc2)O[C@@H]1c1ccccc1	1.73	-0.0501	0.755	0.0778 (inactive)	1.16	0.618	-0.578	-0.351	-0.894	0.455	1.09	-1.05	-0.248	1.81	0.213	0.201	0.299	1.89	1.84	1.32
CO[C@@H]1COC(=O)CC=C[C@@H](C)COC(=O)[C@H](COCc2ccccc2)NC(=O)CC=C[C@H]1C	1.49	-0.526	-1.31	-0.912 (inactive)	0.285	0.19	0.912	1.23	1.64	1.63	-0.956	-0.151	1.02	-0.838	-1.28	-0.0721	0.0278	-0.298	0.325	-0.397
O=C(CS)NCCCCCNC(=O)[C@@H]1C[C@@H]2C(=O)N[C@@H](Cc3ccccc3)C(=O)N2[C@@H]1c1ccc(O)cc1	1	0.121	0.526	0.339 (inactive)	1.02	1.17	-0.146	0.265	0.325	-0.516	0.985	-0.374	0.514	0.283	-0.11	0.0004	0.149	-0.122	0.858	1.48
COC(=O)[C@@H]1CC[C@H](C)[C@@H](c2ccc(C)cc2)N1C(=O)c1ccc(C=NOC[C@@H](O)COCc2ccco2)cc1	-0.525	-0.456	0.675	-0.0402 (inactive)	-1.43	-1.79	-1.3	-2.16	-0.5	1.87	-1.6	-2.42	0.283	-1.22	-1.22	-0.21	-0.2	-0.788	-1.63	-1.25
